Compound activity (PubChem)
D2 ag-1: D2 dopamine receptor (human) agonism | P14416 | HEK293 T-REx D2 cells, calcium flux agonist mode | activation, % at 2 µM | hit rate 0.53% among 340,000;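 active means activation over 3 SD above normal in the single-dose calcium agonist read, cut at about 30% in these data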; further: 0% is about no effect
Target sequence (P14416 whole entry, looked up): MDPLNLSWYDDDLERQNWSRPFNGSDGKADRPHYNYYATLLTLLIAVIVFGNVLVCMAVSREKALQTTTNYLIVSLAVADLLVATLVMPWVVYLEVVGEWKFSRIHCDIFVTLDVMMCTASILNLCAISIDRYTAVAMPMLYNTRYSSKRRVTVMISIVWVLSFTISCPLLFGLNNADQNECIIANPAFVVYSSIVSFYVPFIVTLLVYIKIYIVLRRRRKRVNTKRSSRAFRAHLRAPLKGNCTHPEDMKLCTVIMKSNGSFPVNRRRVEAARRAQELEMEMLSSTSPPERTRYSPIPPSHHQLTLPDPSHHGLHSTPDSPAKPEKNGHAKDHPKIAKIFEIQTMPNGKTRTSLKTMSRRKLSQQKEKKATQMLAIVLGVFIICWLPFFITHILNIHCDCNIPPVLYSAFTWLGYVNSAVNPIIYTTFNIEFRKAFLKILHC
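Agonism is scored from calcium flux in a force-coupled, inducible HEK293 cell line expressing D2, read kinetically for 180 s after compound addition against dopamine controls.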
D2 PAM-1: D2 dopamine receptor (human) potentiation; P14416; HEK293 T-REx D2, calcium flux, EC20 dopamine potentiation; potentiation, % at 10 µM; hit rate 0.34% among 340,000; AID 485347;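 active means potentiation over 3 SD above the plate norm, cut at about 30% in these data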; further: 0% is about no effect
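Using a no-wash calcium dye in inducible, force-coupled HEK293 Trex cells expressing D2, we tracked fluorescence each second for 180 s after compound, then for 180 s after EC20 dopamine to detect augmented signalling.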
D2 ag-2: human D2 receptor agonism in beta-arrestin assay; activation, % (no concentration beside the values); AID 624465; hit rate 0.084% among 360,000; P14416; DiscoveRx PathHunter D2 beta-arrestin, luminescence, 90 min; 100% = 57 uM dopamine signal; in the data active means activation above about 40%; inconclusive means between about 15% and that limit
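DiscoveRx PathHunter D2 beta-arrestin cells (2,100/well) attached overnight, then compound-stimulated 90 min at 37 C in HBSS/10 mM HEPES/0.1% Tween-20 buffer; beta-galactosidase complementation read by luminescence after 1 h at ambient temperature. Dopamine 57 uM final (EC100) as control.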
D2 PAM-2: potentiates the human D2 dopamine receptor allosterically; P14416; DiscoveRx D2 beta-arrestin cells, luminescence, 90 min; 100% = 57 uM dopamine signal; potentiation, % (test concentration not listed); hit rate 0.23% among 360,000; in the data active means potentiation above about 50%; inconclusive means mostly about 30% to 49%
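PathHunter beta-arrestin assay in DiscoveRx D2 cells. Compounds were added with an EC20 of dopamine (50 nM final) for 90 min at 37 deg C. Luminescence was read 1 h after detection reagent, with 57 uM dopamine as the EC100 control.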
D2 antag: antagonists of human D2 dopamine receptor; P14416; HEK293 TREx D2 cells, calcium flux, dopamine EC80; inhibition, % at 10 µM; hit rate 2% among 340,000; AID 485344; in the data active means inhibition above about 30%; inactive means below that, where a call was filed; further: 0% is about no effect
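In this primary screen, negative modulation is detected by tracking calcium flux after an EC80 dopamine challenge in inducible HEK293 T-REx D2 cells preexposed to test compound for 180 s.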
An asterisk follows results filed as active; u = inconclusive; x = no result shown; ! = a repeat was not active. Only some compounds are listed: those with a hit (about 2.4% of all), similar ones and a draw of the others.

SMILES	D2 ag-1	D2 PAM-1	D2 ag-2	D2 PAM-2	D2 antag
CCOC1(OCC)C(c2ccc(Cl)cc2)C(C#N)(C#N)C1(OCC)OCC (stereo not given)	1	12	-3	-8	38*
O=C(COc1ccc([N+](=O)[O-])cc1)NC(C(=O)O)C(O)c1cccc([N+](=O)[O-])c1 (stereo not given)	0	-8	-3	21	3
O=C(CSc1ccccn1)Nc1cccc2ccccc12	0	34*	1	11	14
COc1ccc(-c2[nH]ncc2CN2CCC(C(=O)c3ccc(F)cc3)CC2)cc1	0	-23	-4	-26	83*
Cc1ccc(NC(=O)CS(=O)CC(=O)N(CC(=O)NC2CCCC2)c2cc(C)ccc2C)cc1 (stereo not given)	x	-9	-2	-17	x
O=C(Cc1ccccc1)c1ccccc1C(=O)N1CCCCC1	-2	-4	-4	-6	3
O=C(c1ccc([N+](=O)[O-])cc1)N1CCC(n2nnc3cc(F)ccc32)CC1	0	33*	-3	0	-4
Cc1nn(C)c(C)c1S(=O)(=O)N1CCC(C(=O)NC2CCCCCC2)CC1	1	1	0	-6	33*
O=C(NCCN1C(=O)S/C(=C\c2ccccc2)C1=O)C1CCN(S(=O)(=O)c2cccs2)CC1	1	-11	-2	-9	33*
Cc1cc(Nc2cccc(Br)c2)n2c(nc3ccccc32)c1C#N	0	5	x	x	x
Cn1nc(C(=O)NNC(=O)COc2ccccc2)c2ccccc2c1=O	0	-13	-1	-16	8
COc1cccc(NC(=O)CSC2=C(C#N)C(c3ccco3)C3=C(CCCC3=O)N2)c1 (stereo not given)	1	-3	1	-20	37*
CCCNC(=O)Cn1cc(S(=O)(=O)N2CCCC2)c(S(=O)(=O)N2CCCC2)c1	0	-3	-6	-11	37*
CCC(C)NS(=O)(=O)c1ccc(N2CCCCS2(=O)=O)cc1 (stereo not given)	-3	11	x	x	x
CCc1ccc(-n2c(SCc3ccccc3C)nc3[nH]ncc3c2=O)cc1	1	-11	x	x	x
O=C(O)CCn1nnc(-c2cccs2)n1	0	0	-1	-11	-19
COc1ccc(NC(=O)CSc2nnc(-c3ccc(OC)cc3)s2)cc1	1	4	x	x	x
COc1cc(C(=O)NCC(=O)N/N=C(\C)Cc2ccccc2)cc(OC)c1OC	0	37*	2	-8	-8
Cc1ccc(NC(=O)C2CCN(C(=O)c3cnn(-c4ccccc4)c3-n3cccc3)CC2)cc1	2	9	x	x	x
Cc1ccc(C(=O)N/N=C\C=C\c2ccccc2[N+](=O)[O-])cn1	2	-31	-3	-4	47*
CC(=O)c1ccc(OCCCOc2cccc3cccnc23)cc1	-1	0	-5	-2	13
O=C(Nc1cccc(F)c1)Nc1cnccn1	1	11	1	-9	-13
CC(C)(C)c1ccc(C(=O)Nc2ccc(C(=O)OCc3cc(=O)n4ccsc4n3)cc2)cc1	-1	-2	x	x	x
COc1ccc(/C=C/C(=O)NC(=S)NNC(=O)c2c(-c3ccccc3)noc2C)cc1	6	5	-9	-39	-4
CCOc1ccccc1N1CCN(C(=O)c2c(CC)noc2C)CC1	0	2	0	-11	-8
SMILES	D2 ag-1	D2 PAM-1	D2 ag-2	D2 PAM-2	D2 antag
Cc1ccc(/C=C/C(=O)OCC(=O)NCc2ccccc2)o1	0	-4	-4	7	-6
CN1C(=O)/C(=C/c2ccc(OCc3ccc(F)cc3)cc2)N(C)C1=S	x	x	-4	-1	x
Cc1ccc(CNC(=O)Cn2cnc3cc([N+](=O)[O-])ccc3c2=O)cc1	1	-22	1	54*	-1
CC(C)c1nc(SCC(=O)Nc2ccc(N(C)C)cc2)c2ccccc2n1	-1	1	-19	-5	34*
Cc1ccc(-c2noc(CCC(=O)NCCCN3CCN(c4ccc(F)cc4)CC3)n2)cc1	0	-19	0	-12	61*
CN1CCCN(Cc2ccc(Cl)cc2Cl)CC1	0	-20	-2	-30	35*
O=C(c1ccc(CSc2nc3ccncc3n2Cc2ccccc2F)cc1)N1CCCCC1	0	-5	x	x	x
COc1ccc(Cl)cc1Nc1nc(C)cc(=O)[nH]1	0	-28	2	-33	74*
COc1ccc(-n2nc([N+](=O)[O-])c(=NCCc3ccc(C)cc3)n2O)cc1	-1	1	u	71*	6
Cc1cccc(N(C)C(=O)CCS(=O)(=O)c2ccc3c(c2)oc(=O)n3C)c1	0	2	x	x	x
CCOC(=O)C1(CCOc2ccccc2)CCN(Cc2ccc(-n3cccn3)cc2)CC1	0	-21	-4	-1	35*
COc1ccccc1Nc1nn2c(=O)c3ccc(C(=O)N4CCCC(C)C4)cc3nc2s1 (stereo not given)	-1	37*!	-6	-11	-42
C/C(=N\NC(=O)c1ccccc1F)c1ccc(C#N)cc1	2	5	0	-4	36*
COC(=O)C1=C(C)OC(N)=C(C#N)C1c1cc2cc(C)ccc2nc1Cl (stereo not given)	0	1	-8	-12	-4
CCOC(=O)c1c(C)[nH]c(N=Nc2cccc(C)c2)c1C	1	13	-3	-20	33*
CCN(CC(=O)Nc1c(F)cccc1F)C(=O)/C=C/c1cn(Cc2ccccc2)nc1-c1cccnc1	0	7	1	1	32*
CCN(CC)c1ccc(/C=C/c2cc(-c3ccccc3)c3ccccc3n2)cc1	54*	-6	2	-3	43*
O=C(c1ccc2c3c(cccc13)CC2)C1CCCN(C(=O)c2cc[n+]([O-])cc2)C1 (stereo not given)	0	0	-3	-2	11
Cc1ccc(C)c(S(=O)(=O)N2CCN(C(C(=O)Nc3ccc(F)cc3)c3ccccc3)CC2)c1 (stereo not given)	0	-4	-1	-13	-8
CCOC(=O)c1c(S(=O)(=O)N2CCCC(C(=O)NCc3cccc(OC)c3)C2)c(C)n(C)c1C (stereo not given)	x	13	x	x	x
CCn1cc([N+](=O)[O-])c(C(=O)N2N=C3/C(=C/c4cccs4)CCCC3C2c2cccs2)n1 (stereo not given)	-1	43*	-2	-4	-6
CCOC(=O)CCNC(=O)N1CCC(CCOc2ccccc2)(C(=O)OCC)CC1	x	x	1	-1	x
CCN1CCN(CCCNC(=O)CCc2nc(-c3ccc(OC)cc3)no2)CC1	1	-15	-2	-2	-10
CCc1ccc(S(=O)(=O)c2cn(CC)c3cc(N4CCOCC4)c(F)cc3c2=O)cc1	1	0	x	x	x
CC1CCC2(CC1)NC(=O)N(CC(=O)Nc1sc3c(c1C(N)=O)CCC3)C2=O (stereo not given)	1	-1	5	-8	38*
CCCN1CCC2(CC1)NC(C(=O)O)Cc1c2[nH]c2ccccc12 (stereo not given)	1	21	1	0	-8
COc1cc(OC)c(NC(=O)c2cc3c(s2)-c2ccc(Cl)cc2SC3)cc1Cl	-1	2	x	x	x
CC(=O)c1cc2cc(O)ccc2o1	1	-3	-2	-9	-10
